# Among all 1,900 compounds or so, about 85 (4%) were called active. Rule as the data show it: active = inhibition above about 40%; inactive = the rest. These entries were drawn from the full list.
# Biological target: 72 kDa type IV collagenase (Homo sapiens) (UniProt P08253)
# Assay: MMP-2 enzyme inhibition, confirmation, counter-screen for RPN11 inhibitor project, biochemical, fluorescence, single concentration (AID 602330);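 also: human MMP-2 activated beforehand with APMA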
# Settings: recombinant MMP-2, FRET peptide cleavage fluorescence; at 20 µM; hits give high values
# 72 kDa type IV collagenase (Homo sapiens), sequence (P08253 whole entry, looked up): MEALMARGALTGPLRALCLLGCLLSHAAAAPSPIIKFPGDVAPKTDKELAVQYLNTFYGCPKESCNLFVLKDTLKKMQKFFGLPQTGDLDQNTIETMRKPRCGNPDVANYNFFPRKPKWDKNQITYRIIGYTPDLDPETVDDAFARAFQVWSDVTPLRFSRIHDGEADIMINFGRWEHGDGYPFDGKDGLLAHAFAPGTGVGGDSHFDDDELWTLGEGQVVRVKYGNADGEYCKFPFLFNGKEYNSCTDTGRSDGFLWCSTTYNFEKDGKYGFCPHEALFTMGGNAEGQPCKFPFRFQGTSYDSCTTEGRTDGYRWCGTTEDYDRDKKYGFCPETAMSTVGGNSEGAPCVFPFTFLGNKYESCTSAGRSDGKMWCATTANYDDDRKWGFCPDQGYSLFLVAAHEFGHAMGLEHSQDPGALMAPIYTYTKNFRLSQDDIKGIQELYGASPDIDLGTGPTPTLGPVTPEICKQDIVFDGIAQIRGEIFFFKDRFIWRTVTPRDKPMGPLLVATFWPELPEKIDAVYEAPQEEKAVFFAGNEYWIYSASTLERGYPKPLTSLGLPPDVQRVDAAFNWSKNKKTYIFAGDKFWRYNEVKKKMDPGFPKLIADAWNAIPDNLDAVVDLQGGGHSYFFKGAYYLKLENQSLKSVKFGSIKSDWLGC
row,Structure (SMILES),inhibition
1,Cc1ccc2cc(C#N)c(NCCNC(=S)NCCCN3CCOCC3)nc2c1,-15% (inactive)
2,Cc1ccc(Nc2ccccc2N)cc1,-13.4% (inactive)
3,O=C(COc1cccc(F)c1)Oc1ccc(C(=O)c2ccccc2)cc1,8.62% (inactive)
4,O=C(OCc1cc2ccccc2[nH]c1=O)c1cccnc1,-65.4% (inactive)
5,Cc1cccc(OCc2nnc(SCc3nc4cc(C(F)(F)F)ccc4c(=O)[nH]3)o2)c1,18.2% (inactive)
6,Cc1nc2ccc(C(=O)N3CCSCC3)cc2s1,-42.3% (inactive)
7,COC1=C/C(=C/c2c(N)n3nc(CC(=O)N4CCOCC4)sc3nc2=O)C=CC1=O,12% (inactive)
8,CC(C)(C)NC(=O)CSC(=Nc1ccccc1F)NC#N,-28.4% (inactive)
9,CCCOc1ccc(Cn2c(O)cc(=O)[nH]c2=O)cc1,-16.6% (inactive)
10,CCOc1cc(/C=C2\SC(N3CCCCC3)=NC2=O)ccc1O,-18.1% (inactive)
11,Cc1nc2ccccc2n1C(=O)N1CCOCC1,-8.73% (inactive)
12,N#Cc1ccc(C(=O)Nc2cccc3cccnc23)c(F)c1,-11% (inactive)
13,CC(C)Oc1ccc(/C=C(\NC(=O)/C=C/c2ccco2)C(=O)NCCc2nc3ccccc3[nH]2)cc1,-12% (inactive)
14,Nc1nonc1-n1nnc(C(=O)N/N=C/c2cc(Br)ccc2O)c1CSC1=NCCS1,-8.38% (inactive)
15,O=C(Nc1ccc(-c2nnc(-c3ccccc3)o2)cc1)c1ccc(Br)o1,35.4% (inactive)
16,CCCS(=O)(=O)N1CCCC(C(=O)NCc2ccco2)C1 (stereo not drawn),-7.67% (inactive)
17,CC(=O)c1sc(N/N=C/c2ccc(C(C)C)cc2)nc1C,20.1% (inactive)
18,COc1ccc(NC(=O)Cn2c(-c3ccc(OC)cc3)cn(-c3ccc(C)cc3)c2=O)cc1,-12.7% (inactive)
19,COc1ccc(-n2c(SCC(=O)Nc3sc4c(c3C#N)CCCC4)nnc2-c2ccc(O)cc2)cc1,-2.87% (inactive)
20,NC(N)=N/N=C/c1ccc(OCc2ccc(Cl)cc2Cl)cc1,9.75% (inactive)

row,Structure (SMILES),inhibition
1,CC(C)CC1C(=O)N(Cc2cn(Cc3ccco3)nn2)CCS(=O)(=O)N1Cc1ccc(-c2ccc(Cl)c(Cl)c2)cc1 (stereo not drawn),-38.5% (inactive)
2,Cc1ccc(NC(=O)c2c(NC(=O)CCC(=O)O)sc3c2CCCCC3)cc1,20.7% (inactive)
3,Cc1sc2nc(COC(=O)C(NC(=O)c3ccc(Cl)cc3Cl)C(C)C)[nH]c(=O)c2c1C (stereo not drawn),-38.9% (inactive)
4,CN(C)c1ccc(-n2cccc2/C=C2/SC(=Nc3ccc(F)cc3)NC2=O)cc1,11.2% (inactive)
5,CCOc1cc(/C=C2\SC(N3CCCC(C)C3)=NC2=O)ccc1O (stereo not drawn),-18.9% (inactive)
6,Cc1cc(/C=C2/SC(=O)N(CC(=O)N3CCCC3)C2=O)ccc1N1CCOCC1,-23% (inactive)
7,COc1cccc(-c2nn(-c3ccccc3)cc2/C=C(\C#N)C(=O)NCCCn2ccnc2)c1,-13.9% (inactive)
8,CN=c1scc(-c2cc(OC)ccc2OC)n1/N=C/c1c(C)[nH]c2ccccc12,22.9% (inactive)
9,CCCCCCSc1ccc([C@@H]2[C@H]3C(=O)N(CC)C(=O)[C@H]3[C@]3(C(=O)OC)CCCCN23)cc1,-13.2% (inactive)
10,CC1CCN(c2ccc3c(c2)S(=O)(=O)c2cc(C(=O)O)ccc2C3=O)CC1,-51.3% (inactive)
11,Cc1c(NC(=O)CSc2cccc3cccnc23)c(=O)n(-c2ccccc2)n1C,-0.79% (inactive)
12,COc1ccc(CC(=O)Nc2ccc(-c3nnc(-c4ccc(C)cc4)o3)cc2)cc1,-21.6% (inactive)
13,CCOC(=O)N1CCC(NC(=O)C(NS(=O)(=O)c2ccc3c(c2)CCN3C(=O)CC)C(C)C)CC1 (stereo not drawn),-20.7% (inactive)
14,C=CCn1c(SCC(=O)NCc2ccccc2)nnc1-c1cc(Br)ccc1O,-13% (inactive)
15,Cc1ccc(N=Cc2c(O)cc(C)oc2=O)c(C)c1,-22.6% (inactive)
16,CC(C)Cn1c(CCC(=O)O)ccc1-c1cccs1,-47.9% (inactive)
17,CCC(C)Cn1c(O)cc2nn(-c3nc4ccccc4s3)c(=O)c-2c1C (stereo not drawn),-2.01% (inactive)
18,O=C(CSc1cccc2cccnc12)N/N=C/c1cccnc1,-15.4% (inactive)
19,Cc1cc(/C=N/Nc2ccc([N+](=O)[O-])cn2)c(C)n1-c1cccc(C(=O)O)c1,-54.4% (inactive)
20,CS(=O)(=O)c1ccc2c(c1)SC1=NC(=O)/C(=C/c3ccco3)C(=N)N12,13% (inactive)

row,Structure (SMILES),inhibition
1,CCc1ccc(NC(=O)CS(=O)CC(=O)NCCCc2ccccc2)cc1 (stereo not drawn),-2.62% (inactive)
2,CCOc1ccc(-n2c(O)c(/C=N/c3ccnn3Cc3ccncc3)c3ccccc3c2=O)cc1,1.46% (inactive)
3,CCc1ccc(-c2cc(C(=O)NCc3ccco3)c3ccccc3n2)s1,-10.6% (inactive)
4,Cc1ccc(Nc2nc(Cl)c(C=O)s2)cc1,-10.8% (inactive)
5,Oc1c(CN2CCCC2)cc(COCc2ccccc2)c2cccnc12,14.7% (inactive)
6,CN(C)CCOC1c2ccccc2-c2ccccc21,-31.6% (inactive)
7,Cc1ccc(-c2nnc(-c3ccc(NC(=O)c4cccs4)cc3)o2)cc1,-49.7% (inactive)
8,O=C(CSc1nc2ccccc2c(=O)[nH]1)Nc1nc(-c2ccc(Br)cc2)cs1,51.9% (active)
9,COc1ccc(Cl)cc1NC(=O)CCS(=O)(=O)c1ccc(Br)cc1,-0.68% (inactive)
10,Oc1ccc(/C=N/Nc2nc(-c3ccccc3F)nc3ccccc23)c(O)c1,-56.3% (inactive)
11,COC(=O)c1ccc(OCC(=O)NC(C)(C)C)cc1,6.02% (inactive)
12,O=C(CCS(=O)(=O)c1cccc2nonc12)NCCc1ccccc1Cl,-10.6% (inactive)
13,CCCCCCCCCCOC(=O)Cn1c(COc2cccc(OC)c2)[n+](C)c2ccccc21,-10.1% (inactive)
14,C=CCn1c(=S)[nH]c2scc(-c3ccco3)c2c1=O,40.5% (active)
15,CCOc1ccc(-n2c(O)c(/C=N/Nc3nnc(C)c(=O)[nH]3)c3ccccc3c2=O)cc1,-6.64% (inactive)
16,Cc1nc2ccccc2nc(=O)c1NNc1ccc([N+](=O)[O-])cc1,-26.6% (inactive)
17,COc1ccc(CNC(=O)c2nnn(CC(=O)Nc3cc(C)cc(C)c3)c2N)cc1,5.49% (inactive)
18,CSC1=N/C(=C\C=C\c2cccs2)C(=O)S1,10% (inactive)
